Laboratory results published in PubChem BioAssay (Tox21).
Records with an inconclusive call do not appear. Values without a mark were called inactive. Activity calls are given as the source filed them. The call rests on the fitted dose curve.

assay: p53 small molecule agonists, cell-based qHTS assay with rat liver microsomes (AID 1963578); settings: HCT-116 p53RE-bla, beta-lactamase ratio, 16 h; series mostly up to 66 µM; activation: at the top concentration
From the text: U.S. Tox21 Program National Center for Advancing Translational Sciences [NCATS] Division of Preclinical Innovation [DPI] U.S. Environmental Protection Agency [EPA] National Institutes of Environmental Health Sciences [NIEHS] National Toxicology Program [NTP] U.S. Food and Drug Administration [FDA] Tox21 Assay Overview: p53, a tumor suppressor protein, is activated following cellular insult, including DNA damage and other cellular stresses. The activation of p53 regulates cell fate by inducing DNA repair, cell cycle arrest, apoptosis, or cellular senescence. The activation of p53, therefore, is a good indicator of DNA damage and other cellular stresses. […] The activation of the reporter gene under culture conditions can be detected by fluorescence intensity. This cell line was used to screen the Tox21 10K compound library in the condition of presence of rat liver microsomes and to identify agonists that activate the p53 signaling pathway after in vitro metabolic activation (Ooka et al., Archive of Toxicology 96:1975-1987, 2022).
Tox21 Assay Protocol Summary: The p53RE-bla cells were dispensed at 4,000cells/3ul/well in 1536-well black-clear bottom plates. After the assay plates were incubated at 37 C, 5% CO2 incubator for 5 hours, 23 nL of compounds dissolved in DMSO, positive controls or DMSO only was transferred to the assay plate. Following compound addition, 3 uL of rat liver microsomes (Molecular Toxicology, Boone, NC) at final concentration of 0.5 mg/mL and 1uL of Beta-Nicotinamide adenine dinucleotide 2-phosphate (NADPH) at final concentration of 0.5 mg/mL were transferred to the assay plate. The plates were incubated at 37 C for 16 hours. 1 uL of LiveBLAzer detection mixture was added to each well and the plates were incubated at room temperature in the dark for 2 h.
On the % scale 0 is the no-effect control and ±100 the full control effect.

Structure (SMILES) | activation | Potency
CC1(O)CSC(C)(O)CS1 (stereo not given) | -0.283% | –
CCNC(=O)/C=C/c1cccc(Br)c1 | -1.61% [at 30.3 µM] | –
Nc1ccc(N=Nc2ccc(N)cc2)cc1 | -4.18% [at 30.3 µM] | –
COC(=O)CSc1cc(N=c2sc(=O)n3n2CCCC3)c(F)cc1Cl | 1.36% | –
CCOc1ccccc1OCC1CNCCO1 (stereo not given) | 0.125% [at 30.3 µM] | –
CC(=O)OC(C)OC(=O)C(C)c1ccc(-c2ccccc2)c(F)c1 (stereo not given) | -2% [at 30.3 µM] | –
CN[C@H]1CC[C@@H](c2ccc(Cl)c(Cl)c2)c2ccc(S(N)(=O)=O)cc21 | 0.739% | –
CN1CCN(c2cc3c(nn2)Oc2ccccc2N3C)CC1 | 0.736% [at 13.6 µM] | –
CC(C)(c1ccccc1)c1ccccc1 | 0.799% | –
CCOC(=O)COc1ccc2c(C)c(CCN(CC)CC)c(=O)oc2c1Cl | 0.376% [at 30.3 µM] | –
CCOc1ccc(NC(C)=O)cc1N | 2.24% | –
CC[C@@H]([C@H](C)O)n1ncn(-c2ccc(N3CCN(c4ccc(OC[C@@H]5CO[C@@](Cn6cncn6)(c6ccc(F)cc6F)C5)cc4)CC3)cc2)c1=O | -1.12% [at 30.3 µM] | –
C/C=C/C(=O)C1=C(C)CCCC1(C)C | -1.59% | –
O=C(O)[C@H](O)c1ccccc1 | 0.757% [at 30.3 µM] | –
Cc1cc([N+](=O)[O-])ccc1N | -1.74% | –
CCCOC(=O)CCCCC(=O)OCCC | 7.1% | –
O=S(=O)(O)c1cc(Cl)c(Cl)cc1Cl | -0.638% | –
CCCc1c(OCCCOc2ccc(OCC(=O)O)cc2)ccc(C(C)=O)c1O | 1.19% | –
CCCCCOc1ccccc1/C(=C\SC)n1ccnc1 | -0.506% [at 30.3 µM] | –
CCCCCCCCCCCCOCCOCCOCCOCCOCCOCCOCCOCCOCCO | -8.78% [at 30.3 µM] | –

Structure (SMILES) | activation | Potency
CCCCCCCCCCCCCCOS(=O)(=O)O | 0.329% | –
CC1(CN2CCC(n3c(=O)[nH]c4ccccc43)CC2)OCc2ccccc2-n2cccc21 (stereo not given) | -0.809% [at 30.3 µM] | –
O=[N+]([O-])c1ccc(O)cc1 | – | inactive
Cc1cc(O)c2ccccc2c1O | -13.4% [at 30.3 µM] | –
Oc1ccc(C2(c3ccc(O)c(C4CCCCC4)c3)CCCCC2)cc1C1CCCCC1 | -0.294% | –
OCCCS | 0.482% | –
O=C(CS)OCCOC(=O)CS | -0.839% | –
C=COCCOCCOC=C | 0% | –
CC(C)CCOC(=O)/C=C/c1ccccc1 | -2.06% | –
NCc1cccc(C2CCN(C(=O)c3ccc(C#Cc4ccccc4F)o3)CC2)c1 | -2.5% | –
Clc1ccc(C(Cn2ccnc2)OCc2ccc(Sc3ccccc3)cc2)c(Cl)c1 (stereo not given) | 0.486% [at 30.3 µM] | –
CCCCC[C@H](O)/C=C/[C@H]1[C@H](O)CC(=O)[C@@H]1C/C=C\CCCC(=O)O | -0.162% [at 30.3 µM] | –
c1cc(C(c2ccc(OCC3CO3)cc2)c2ccc(OCC3CO3)cc2)ccc1OCC1CO1 (stereo not given) | 0.0621% | –
O=C(O)c1c2ccccc2cc2ccccc12 | 9.52% | –
O=C(Nc1ccccc1)c1cc(Cl)ccc1O | 0.38% | –
CC1=NN(c2ccc(S(=O)(=O)O)cc2)C(=O)C1N=Nc1ccccc1 (stereo not given) | -1.92% | –
Cc1cc(O)c(C(C)C)cc1Cl | – | inactive
Nc1nc2ccccc2n1Cc1ccc(F)cc1 | 0.144% [at 30.3 µM] | –
c1ccc(Cc2ccccc2)cc1 | 1.83% | –
Oc1c(Cl)cc(Cl)c2cccnc12 | -0.88% [at 30.3 µM] | –
